Measured values published in the supplement of paper PMC6089552.
Out of some 3,200 compounds screened, about 300 (9.4%) showed activity. This excerpt belongs to a sample that is enriched for actives. Unmarked numbers belong to inactive results.

System: A673/TR/shEF
Assay: cell viability (LOESS-normalised, relative to median of negative controls) (log2 ratio); higher = more viable cells (less compound effect), active = hit call of the paper (over 3 MAD below the median)
Settings: treatment time: 72 h
In short: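 For three days, A673/TR/shEF Ewing sarcoma cells in 384-well plates (1,500 per well) were treated with library compounds at two or more concentrations or with DMSO controls, after doxycycline had been added or withheld 24 h beforehand to induce EWS-FLI1 shRNA knockdown. Viability was read by CellTiter-Glo luminescence on an Envision reader. The data were LOESS-corrected per plate, divided by the median of negative controls and log2-transformed.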

[1] = 0.103 µM, library screen: screen3, EWS-FLI1 expression: high (no doxycycline)
[2] = 0.103 µM, library screen: screen3, EWS-FLI1 expression: low (doxycycline-induced shRNA knockdown)
[3] = 0.308 µM, library screen: screen3, EWS-FLI1 expression: high (no doxycycline)
[4] = 0.308 µM, library screen: screen3, EWS-FLI1 expression: low (doxycycline-induced shRNA knockdown)
[5] = 0.926 µM, library screen: screen3, EWS-FLI1 expression: high (no doxycycline)
[6] = 0.926 µM, library screen: screen3, EWS-FLI1 expression: low (doxycycline-induced shRNA knockdown)
[7] = 2.8 µM, library screen: screen3, EWS-FLI1 expression: high (no doxycycline)
[8] = 2.8 µM, library screen: screen3, EWS-FLI1 expression: low (doxycycline-induced shRNA knockdown)
[9] = 8.3 µM, library screen: screen3, EWS-FLI1 expression: high (no doxycycline)
[10] = 8.3 µM, library screen: screen3, EWS-FLI1 expression: low (doxycycline-induced shRNA knockdown)
[11] = 25 µM, library screen: screen3, EWS-FLI1 expression: high (no doxycycline)
[12] = 25 µM, library screen: screen3, EWS-FLI1 expression: low (doxycycline-induced shRNA knockdown)
[13] = 0.25 µM, library screen: screen1, EWS-FLI1 expression: high (no doxycycline)
[14] = 0.25 µM, library screen: screen1, EWS-FLI1 expression: low (doxycycline-induced shRNA knockdown)
[15] = 2.5 µM, library screen: screen1, EWS-FLI1 expression: high (no doxycycline)
[16] = 2.5 µM, library screen: screen1, EWS-FLI1 expression: low (doxycycline-induced shRNA knockdown)
[17] = 0.25 µM, library screen: screen2, EWS-FLI1 expression: high (no doxycycline)
[18] = 0.25 µM, library screen: screen2, EWS-FLI1 expression: low (doxycycline-induced shRNA knockdown)
[19] = 2.5 µM, library screen: screen2, EWS-FLI1 expression: high (no doxycycline)
[20] = 2.5 µM, library screen: screen2, EWS-FLI1 expression: low (doxycycline-induced shRNA knockdown)

CCc1c2c(nc3ccc(OC(=O)N4CCC(N5CCCCC5)CC4)cc13)-c1cc3c(c(=O)n1C2)COC(=O)[C@]3(O)CC
cell viability (log2) [1]: 0.00275
cell viability (log2) [2]: 0.0626
cell viability (log2) [3]: -0.0633
cell viability (log2) [4]: 0.00509
cell viability (log2) [5]: -0.241 (active)
cell viability (log2) [6]: 0.026
cell viability (log2) [7]: -1.31 (active)
cell viability (log2) [8]: -0.173 (active)
cell viability (log2) [9]: -1.95 (active)
cell viability (log2) [10]: -0.414 (active)
cell viability (log2) [11]: -2.57 (active)
cell viability (log2) [12]: -0.647 (active)

CC[C@@]1(O)C(=O)OCc2c1cc1n(c2=O)Cc2cc3c(CN(C)C)c(O)ccc3nc2-1
cell viability (log2) [1]: -0.373 (active)
cell viability (log2) [2]: -0.0171
cell viability (log2) [3]: -1.79 (active)
cell viability (log2) [4]: -0.321 (active)
cell viability (log2) [5]: -2.4 (active)
cell viability (log2) [6]: -0.459 (active)
cell viability (log2) [7]: -3.72 (active)
cell viability (log2) [8]: -0.844 (active)
cell viability (log2) [9]: -4.21 (active)
cell viability (log2) [10]: -1.11 (active)
cell viability (log2) [11]: -4.26 (active)
cell viability (log2) [12]: -1.44 (active)

CC[C@@]1(O)C(=O)OCc2c1cc1n(c2=O)Cc2cc3cc(O)ccc3nc2-1
cell viability (log2) [13]: -1.78 (active)
cell viability (log2) [14]: -0.267 (active)
cell viability (log2) [15]: -4.23 (active)
cell viability (log2) [16]: -1.06 (active)

C=CC(C)(O)CC/C=C(\C)CCC=C(C)C (configuration not stated)
cell viability (log2) [13]: 0.0873
cell viability (log2) [14]: 0.0984
cell viability (log2) [15]: 0.22
cell viability (log2) [16]: 0.113

COc1cc(OC)c(C2NC(=S)NC(C)=C2C(=O)Nc2ccccc2Cl)cc1OC (configuration not stated)
cell viability (log2) [13]: 0.0713
cell viability (log2) [14]: 0.0952
cell viability (log2) [15]: 0.0303
cell viability (log2) [16]: 0.0128

CC(C)C[C@H](NC(=O)OCC1c2ccccc2-c2ccccc21)C(=O)O
cell viability (log2) [13]: 0.0635
cell viability (log2) [14]: 0.0579
cell viability (log2) [15]: 0.116
cell viability (log2) [16]: -0.00318

CC(C)CCCC(C)C1CCC2C3CCC4CC(=O)CCC4(C)C3CCC12C (configuration not stated)
cell viability (log2) [13]: 0.027
cell viability (log2) [14]: 0.0292
cell viability (log2) [15]: 0.169
cell viability (log2) [16]: 0.017

C/C1=C\CC/C(C)=C/CC(C)(C)/C=C/C1
cell viability (log2) [13]: 0.0853
cell viability (log2) [14]: 0.0875
cell viability (log2) [15]: 0.112
cell viability (log2) [16]: 0.0862

Cc1ccc(C(C)C)cc2c(C)ccc1-2
cell viability (log2) [13]: 0.0556
cell viability (log2) [14]: -0.0467
cell viability (log2) [15]: 0.0686
cell viability (log2) [16]: 0.0228

C=C1CCC2C(CC2(C)C)C(=C)CCC1=NO (configuration not stated)
cell viability (log2) [13]: 0.105
cell viability (log2) [14]: 0.00367
cell viability (log2) [15]: 0.133
cell viability (log2) [16]: 0.0769

CC(C)=CCc1c(O)cc(C)oc1=O
cell viability (log2) [13]: 0.0912
cell viability (log2) [14]: -0.0147
cell viability (log2) [15]: 0.109
cell viability (log2) [16]: -0.0401

O=c1[nH]cc(F)c(=O)[nH]1
cell viability (log2) (0.025 µM, library screen: screen2, EWS-FLI1 expression: high (no doxycycline)): 0.207
cell viability (log2) (0.025 µM, library screen: screen2, EWS-FLI1 expression: low (doxycycline-induced shRNA knockdown)): 0.0564
cell viability (log2) [1]: 0.0782
cell viability (log2) [2]: 0.0161
cell viability (log2) [13]: 0.0591
cell viability (log2) [14]: -0.00519
cell viability (log2) [17]: 0.172
cell viability (log2) [18]: 0.0764
cell viability (log2) [3]: 0.113
cell viability (log2) [4]: 0.0726
cell viability (log2) [5]: 0.13
cell viability (log2) [6]: 0.0535
cell viability (log2) [15]: 0.0991
cell viability (log2) [16]: 0.0157
cell viability (log2) [19]: 0.104
cell viability (log2) [20]: 0.00707
cell viability (log2) [7]: 0.139
cell viability (log2) [8]: 0.018
cell viability (log2) [9]: 0.0774
cell viability (log2) [10]: 0.0748
cell viability (log2) (25 µM, library screen: screen2, EWS-FLI1 expression: high (no doxycycline)): -0.375 (active)
cell viability (log2) (25 µM, library screen: screen2, EWS-FLI1 expression: low (doxycycline-induced shRNA knockdown)): -0.051
cell viability (log2) [11]: -0.0664
cell viability (log2) [12]: -0.00616

CN1C[C@H](O)[C@@H](O)[C@H](O)[C@H]1CO
cell viability (log2) [17]: -0.0352
cell viability (log2) [18]: 0.0677
cell viability (log2) [19]: 0.0611
cell viability (log2) [20]: 0.0287

O=C1NC(=O)C(c2ccccc2)(c2ccccc2)N1
cell viability (log2) [1]: 0.0587
cell viability (log2) [2]: -0.0104
cell viability (log2) [13]: 0.0952
cell viability (log2) [14]: 0.161
cell viability (log2) [17]: 0.143
cell viability (log2) [18]: 0.0547
cell viability (log2) [3]: 0.0798
cell viability (log2) [4]: 0.0371
cell viability (log2) [5]: 0.05
cell viability (log2) [6]: 0.0456
cell viability (log2) [15]: 0.145
cell viability (log2) [16]: 0.128
cell viability (log2) [19]: 0.044
cell viability (log2) [20]: 0.0796
cell viability (log2) [7]: 0.0207
cell viability (log2) [8]: 0.0711
cell viability (log2) [9]: -0.00351
cell viability (log2) [10]: 0.0628
cell viability (log2) [11]: 0.0771
cell viability (log2) [12]: 0.0956

CCC1(c2ccccc2)NC(=O)N(C)C1=O (configuration not stated)
cell viability (log2) [13]: 0.0606
cell viability (log2) [14]: 0.0208
cell viability (log2) [15]: 0.107
cell viability (log2) [16]: 0.103

CCC1(c2ccccc2)C(=O)NCNC1=O
cell viability (log2) [1]: 0.0813
cell viability (log2) [2]: 0.0528
cell viability (log2) [13]: 0.0645
cell viability (log2) [14]: 0.0903
cell viability (log2) [17]: 0.00606
cell viability (log2) [18]: 0.00378
cell viability (log2) [3]: 0.122
cell viability (log2) [4]: 0.128
cell viability (log2) [5]: 0.168
cell viability (log2) [6]: 0.0786
cell viability (log2) [15]: 0.179
cell viability (log2) [16]: 0.204
cell viability (log2) [19]: -0.197 (active)
cell viability (log2) [20]: -0.337 (active)
cell viability (log2) [7]: 0.146
cell viability (log2) [8]: 0.0526
cell viability (log2) [9]: 0.0966
cell viability (log2) [10]: 0.0601
cell viability (log2) [11]: 0.121
cell viability (log2) [12]: 0.121
